Source: PubChem BioAssay AID1159580 (chemical genetic matrix, 2015)
The whole screen tested about 5,500 compounds, of which about 2,000 (36%) were called active. Inconclusive results (about 18%) are left out. Rule as the data show it: active = normalized growth mostly below about 0.91 (no sharp cut-off); inconclusive = no clear call, values can overlap the other calls; inactive = mostly above about 0.92. The list shows a part of the results.

Test: chemical genetic growth profiling, strain panel (AID 1159580);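 also: tested at 20 µM; growth read once vehicle control cultures reached saturation at 30 °C; 1 = growth at the plate median or of vehicle wells; lower values mean less growth of the strain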
Conditions: S. cerevisiae deletion strains, growth OD

Measured: normalized growth

COc1ccc2c(=O)ccoc2c1
inactive: locus YAL013W, strain DEP1, active compounds read low 1.02 | locus YAL021C, strain ccr4, active compounds read low 1.02 | locus YAL026C, strain drs2, active compounds read low 1.02 | locus YAL030W, strain snc1, active compounds read low 1.01 | locus YBL061C, strain skt5, active compounds read low 1.01 | locus YBR009C, strain hhf1, active compounds read low 1.02 | locus YBR021W, strain FUR4, active compounds read low 0.979 | locus YBR023C, strain chs3, active compounds read low 1.02 | locus YBR171W, strain sec66, active compounds read low 1.04 | locus YBR229C, strain ROT2, active compounds read low 1.01 | locus YBR231C, strain swc5, active compounds read low 1.01 | locus YBR279W, strain paf1, active compounds read low 1.02 | locus YCL011C, strain gbp2, active compounds read low 1.02 | locus YCL016C, strain dcc1, active compounds read low 1.02 | locus YCL029C, strain bik1, active compounds read low 1.01 | locus YCL061C, strain MRC1, active compounds read low 1.02 | locus YCL069W, strain vba3, active compounds read low 1.02 | locus YCR088W, strain abp1, active compounds read low 1.03 | locus YDL005C, strain med2, active compounds read low 1.02 | locus YDL035C, strain GPR1, active compounds read low 1 | locus YDL040C, strain nat1, active compounds read low 1.02 | locus YDL074C, strain BRE1, active compounds read low 1.02 | locus YDL101C, strain DUN1, active compounds read low 1.02 | locus YDL134C, strain PPH21, active compounds read low 1.02 | locus YDL185W, strain tfp1, active compounds read low 1.01 | locus YDL192W, strain arf1, active compounds read low 1.01 | locus YDR001C, strain nth1, active compounds read low 1.02 | locus YDR069C, strain doa4, active compounds read low 1.02 | locus YDR101C, strain arx1, active compounds read low 0.995 | locus YDR137W, strain rgp1, active compounds read low 1.03 | locus YDR150W, strain NUM1, active compounds read low 1.03 | locus YDR159W, strain sac3, active compounds read low 1.04 | locus YDR162C, strain NBP2, active compounds read low 1.02 | locus YDR195W, strain ref2 1.08 | locus YDR297W, strain sur2, active compounds read low 1.02 | locus YDR318W, strain mcm21, active compounds read low 0.992 | locus YDR334W, strain swr1, active compounds read low 1.02 | locus YDR335W, strain msn5, active compounds read low 1.02 | locus YDR388W, active compounds read low 1.01 | locus YDR392W, strain spt3, active compounds read low 1.04 | locus YDR502C, strain sam2, active compounds read low 1.01 | locus YEL003W, strain gim4, active compounds read low 1.02 | locus YEL037C, strain rad23, active compounds read low 1.02 | locus YEL061C, strain CIN8 (second series), active compounds read low 1.02 | locus YEL061C, strain CIN8, active compounds read low 1.01 | locus YER015W, strain faa2, active compounds read low 1.03 | locus YER016W, strain bim1, active compounds read low 1.02 | locus YER110C, active compounds read low 1.01 | locus YER111C, strain swi4, active compounds read low 1.01 | locus YER155C, strain BEM2 (second series), active compounds read low 1 | locus YER155C, strain BEM2, active compounds read low 1.02 | locus YER167W, strain BCK2, active compounds read low 1.04 | locus YFR010W, strain ubp6, active compounds read low 1.03 | locus YGL078C, strain dbp3, active compounds read low 1.02 | locus YGL086W, strain mad1, active compounds read low 1.01 | locus YGL167C, strain pmr1, active compounds read low 1.03 | locus YGL173C, strain kem1, active compounds read low 1.02 | locus YGL227W, strain vid30, active compounds read low 1.03 | locus YGL240W, strain doc1, active compounds read low 1.02 | locus YGL248W, strain PDE1, active compounds read low 1.02 | locus YGL253W, strain hxk2, active compounds read low 1.02 | locus YGR078C, strain PAC10, active compounds read low 0.997 | locus YGR135W, strain pre9, active compounds read low 0.978 | locus YGR229C, strain SMI1, active compounds read low 1.04 | locus YGR252W, strain gcn5, active compounds read low 0.825 | locus YHR013C, strain ard1, active compounds read low 1.08 | locus YHR027C, strain rpn1, active compounds read low 1.03 | locus YHR030C, strain SLT2, active compounds read low 1.02 | locus YHR079C, strain IRE1 (second series), active compounds read low 0.998 | locus YHR094C, strain hxt1, active compounds read low 1.01 | locus YHR129C, strain ARP1, active compounds read low 1.01 | locus YHR142W, strain chs7, active compounds read low 1.03 | locus YHR200W, strain rpn10, active compounds read low 0.997 | locus YIL066C, strain RNR3, active compounds read low 1.01 | locus YIL073C, strain SPO22, active compounds read low 1.04 | locus YIL125W, strain kgd1, active compounds read low 1.02 | locus YIR030C, strain dcg1, active compounds read low 1.01 | locus YJL092W, strain hpr5, active compounds read low 1.02 | locus YJL095W, strain BCK1 (second series), active compounds read low 1.02 | locus YJL095W, strain BCK1, active compounds read low 0.991 | locus YJL115W, strain asf1, active compounds read low 1.01 | locus YJL129C, strain trk1, active compounds read low 1.06 | locus YJL134W, strain LCB3, active compounds read low 1.02 | locus YJL154C, strain vps35, active compounds read low 1.03 | locus YJL164C, strain tpk1, active compounds read low 1.03 | locus YJL166W, strain qcr8, active compounds read low 1.02 | locus YJL168C, strain set2, active compounds read low 1.01 | locus YJL187C, strain SWE1 (second series), active compounds read low 1.01 | locus YJL187C, strain SWE1, active compounds read low 1.02
